Results as given in PubChem BioAssay AID463173 (ICCB-Longwood Screening Facility, Harvard Medical School, 2010).
Out of some 52,000 compounds screened, about 4,300 (8.3%) were called active. The list comes from a sample in which actives are over-represented; it also holds similar structures and randomly drawn compounds. A number with no mark means an inactive call. Rule as the data show it: active = survival mostly below about 52% (no sharp cut-off); inactive = mostly above about 56%.

System: DeltatarO mutant
Test: S. aureus survival, RN4220 and DeltatarO strains – OD600, teichoic acid synthesis inhibitors, primary screen (AID 463173)
Conditions: S. aureus RN4220 wild type/DeltatarO growth, OD600, 18 h, active compounds read low, screened at 18.75 µg/mL (by protocol)

Going from `CCc1c(C)nc2cc(-c3ccc(OC)c(OC)c3)nn2c1NCC(C)(C)CN(C)C` to `COc1cccc(CNC(=O)CCc2c(C)nc3c(c(C)nn3-c3ccc(C)c(C)c3)c2C)c1`, the survival falls from 98% to 67%.

First: Cc1ccc(-n2ncc(C(=O)NCc3ccccn3)c2C2CCN(C(=O)OC(C)(C)C)CC2)cc1C
Second: Cc1ccc(-n2ncc(C(=O)NCc3ccc4c(c3)OCO4)c2C2CCN(C(=O)OC(C)(C)C)CC2)c(C)c1
The survival of the first is higher: 102% for the first, 92% for the second.

First: CCCC(=O)N1CCCC(c2nc(-c3ccc(OC)cc3)no2)C1 (stereo unspecified)
Second: CCc1nc2ccc(C(=O)N3CCN(c4cccc(OC)c4)CC3)cc2nc1CC
The survival of the first is lower: 82% for the first, 83% for the second.

Going from `CCOc1nc(NC(=O)NS(=O)(=O)Oc2cccc(F)c2)nc(-c2ccccc2)n1` to `CCOc1ccc(N(C(=O)c2ccccc2F)S(=O)(=O)c2ccc3c(c2)n(C)c(=O)n3C)cc1`, the survival falls from 74% to 47%.

Compared with `Cc1c(NC(=O)Nc2ccccc2C(F)(F)F)sc2nc3n(c(=O)c12)CCC(C)CC3` (stereo unspecified), `Cc1ccccc1CNC(=O)c1cnc2sc(N3CCOCC3)nn2c1=O` is lower in survival: 83% for the first, 68% for the second.

First: COc1cccc(C(=O)NC2CC(=O)N(c3ccc4c(c3)OCCO4)C2)c1OC (stereo unspecified)
Second: COc1cccc(N2CC(NC(=O)c3cccs3)CC2=O)c1 (stereo unspecified)
The survival of the first is higher: 107% for the first, 74% for the second.

Compared with `CCCCN(CCCC)CCCNC(=O)c1ccc2nc(N3CCCCC3)sc2c1`, `O=C(NCc1ccc(Cl)cc1)c1cc(S(=O)(=O)N2CCCCC2)c[nH]1` is higher in survival: 102% for the first, 103% for the second.

Going from `CCCCOCc1cc(CN2CCN(c3cccc(Cl)c3)CC2)c(O)c2ncccc12` to `CN1C(=O)Cc2cc(S(=O)(=O)CCC(=O)N3CCN(c4cccc(Cl)c4)CC3)ccc21`, the survival falls from 83% to 62%.

First: CCc1cccc(C)c1NC(=O)C1CCN(S(=O)(=O)Cc2ccccc2)CC1
Second: Cc1cccc(N(CC(=O)NCCSCc2ccccc2)S(=O)(=O)c2ccccc2)c1C
The survival of the first is higher: 84% for the first, 57% for the second.

Going from `Cc1ccc(S(=O)(=O)N(CC(=O)Nc2ccc(Cl)cc2Cl)c2ccccc2C)cc1` to `Cc1ccc(S(=O)(=O)N(CC(=O)NCCSc2ccc(Cl)cc2)c2ccccc2C)cc1`, the survival falls from 106% to 58%.

Compared with `Cc1ccc(CNC(=O)CN(c2cccc(C)c2C)S(=O)(=O)c2ccccc2)cc1`, `COc1ccc(CCNC(=O)CN(c2ccccc2OC)S(=O)(=O)c2ccc(C)cc2)cc1` is lower in survival: 73% for the first, 71% for the second.

Compared with `Cc1ccc(S(=O)(=O)N(CC(=O)NCCSc2ccc(Cl)cc2)c2cccc(Cl)c2)cc1`, `CCOc1ccc(N(C(=O)c2ccc(C)cc2)S(=O)(=O)c2ccc3c(c2)n(C)c(=O)n3C)cc1` is lower in survival: 112% for the first, 45% for the second.

Compared with `Cc1ccc(-n2nc3c(=O)n(CCCC(=O)NCCc4ccccc4Cl)nc(C)c3c2C)cc1`, `CCc1nn(CC(=O)NCCCc2ccccc2)c(=O)c2cc3ccccc3n12` is lower in survival: 91% for the first, 90% for the second.

Compared with `O=S(=O)(c1ccccc1)c1nnn2c1nc(NC1CCCCCC1)c1sccc12`, `Cc1ccc(-n2ncc3c(NC4CCCCC4)ncnc32)cc1` is higher in survival: 72% for the first, 88% for the second.

First: Cc1nc(N2CCOCC2)c2c(C(=O)N(C)Cc3ccccc3)c(C)oc2n1
Second: Cc1ccccc1NCc1cccn1-c1nnc(N2CCOCC2)s1
The survival of the first is higher: 118% for the first, 112% for the second.

Going from `COC(=O)c1scc(-c2ccc(C)cc2)c1S(=O)(=O)N1CCN(c2ccccc2F)CC1` to `Cc1ccc2c(c1)-c1c(cnn1CC(=O)N1CCN(c3ccccc3F)CC1)CO2`, the survival falls from 118% to 73%.

Going from `COc1ccc(Cn2c(SCC(=O)NCc3ccccc3)nc3ccccc32)cc1` to `COc1ccc(Cn2c(SCC(=O)Nc3ccc(OC)cc3)nc3ccccc32)cc1`, the survival falls from 117% to 88%.

Going from `CCOc1cc(Cn2c(-c3ccc(O)c(OCC)c3)nc3ccccc32)ccc1O` to `COc1ccc(Cn2c(SC)nc3ccccc32)cc1`, the survival rises from 73% to 97%.

Compared with `COc1ccc(-c2noc(=O)n2Cc2ccccc2)cc1`, `COc1ccc(Cn2c(=O)c3ccccc3n3c(-c4ccc(C)cc4)nnc23)cc1` is higher in survival: 75% for the first, 90% for the second.

Going from `Cc1ccc(NC(=O)Cn2c(=O)oc3cc(S(=O)(=O)N4CCCCC4)ccc32)c(C)c1` to `CC1CCN(S(=O)(=O)c2ccc3c(c2)N(CC(=O)N2CCN(c4ccc(Cl)cc4)CC2)C(=O)CO3)CC1`, the survival falls from 81% to 62%.

Compared with `Cc1cc(C)cc(NC(=O)C(=O)NCCc2sc(-c3cccc(F)c3)nc2C)c1`, `Cc1cc(C)cc(NC(=O)CSc2nccn2C2CCCC2)c1` is higher in survival: 80% for the first, 94% for the second.

Compared with `COc1cccc(-n2c(=O)c3sc4ccccc4c3n(CC(=O)Nc3ccc(F)cc3F)c2=O)c1`, `COc1ccc(N(C(=O)c2ccccc2)S(=O)(=O)c2ccc3c(c2)n(C)c(=O)n3C)cc1` is higher in survival: 64% for the first, 89% for the second.

Going from `O=C(NCCc1ccccc1)c1cc(Sc2cccc(Cl)c2)nc2ccccc12` to `O=C1N(Cc2ccccc2)c2ccc(Cl)cc2C1(O)c1c[nH]c2ccccc12` (stereo unspecified), the survival falls from 88% to 66%.

Going from `CCC(=O)N1CCc2cc(S(=O)(=O)CCC(=O)N3CCN(c4cccc(C)c4)C(C)C3)ccc21` (stereo unspecified) to `Cc1ccc2c(c1)-c1c(cnn1CC(=O)N1CCN(c3cc(Cl)ccc3C)CC1)CO2`, the survival falls from 76% to 49%.

First: COc1cc(Cl)c(C)cc1NC(=O)Cn1ncc2c1-c1cc(C)ccc1OC2
Second: Cc1ccc2c(c1)-c1c(cnn1CC(=O)N1CCN(c3cccc(C(F)(F)F)c3)CC1)CO2
The survival of the first is higher: 58% for the first, 50% for the second.

First: Cc1ccc(C(=O)c2oc3ccccc3c2NC(=O)c2cc(-c3ccc(Cl)cc3)on2)cc1
Second: Cc1ccc(C)c(CN2C(=O)C(O)(c3c[nH]c4ccccc34)c3ccccc32)c1 (stereo unspecified)
The survival of the first is lower: 87% for the first, 142% for the second.

First: CC1CCC(NC(=O)c2ccc3c(c2)N(Cc2cccc(Cl)c2)C(=O)c2ccccc2S3(=O)=O)CC1 (stereo unspecified)
Second: O=C1N(Cc2ccccc2)c2ccccc2C1(O)c1c[nH]c2ccccc12 (stereo unspecified)
The survival of the first is higher: 74% for the first, 55% for the second.

Going from `COc1ccc2[nH]c(=O)c(CN(CCO)S(=O)(=O)c3ccc(Cl)c(C(F)(F)F)c3)cc2c1` to `COc1ccc(C(=O)N(c2ccc(OC)cc2)S(=O)(=O)c2ccc3c(c2)n(C)c(=O)n3C)cc1`, the survival falls from 98% to 84%.

Compared with `COc1ccc(NCc2cccn2-c2nnc(N3CCOCC3)s2)c(OC)c1`, `COc1ccc(-n2nnnc2C2CCN(S(=O)(=O)c3ccc(C)cc3)CC2)cc1` is higher in survival: 78% for the first, 99% for the second.

First: CCNC(=O)c1ccc(NC(=O)N2CCCCc3ccccc32)cc1
Second: CCOc1ccc(NC(=O)CCS(=O)(=O)c2ccc3c(c2)n(C)c(=O)c(=O)n3C)cc1
The survival of the first is higher: 102% for the first, 87% for the second.

Going from `CCCCCC(=O)N(c1ccc(OCC)cc1)S(=O)(=O)c1ccc2c(c1)n(C)c(=O)n2C` to `CC(C)c1cnc2c(c1SCC(=O)Nc1cccc([N+](=O)[O-])c1)c(=O)n(C)c(=O)n2C`, the survival falls from 111% to 69%.

Compared with `Cc1ccc(-c2nnc(SCC(=O)NCCC(C)C)nc2-c2ccc(C)cc2)cc1`, `CC(C)N1C(=O)C(O)(c2c[nH]c3ccccc23)c2ccccc21` (stereo unspecified) is higher in survival: 104% for the first, 129% for the second.

Compared with `Cc1cccc(N(C(=O)c2csnn2)C(C(=O)NC2CCCCC2)c2ccco2)c1` (stereo unspecified), `O=C(OCc1cc(=O)n2nc(-c3cccs3)sc2n1)c1ccccc1` is lower in survival: 87% for the first, 65% for the second.

First: CCCCN1C(=O)C(O)(c2c[nH]c3ccccc23)c2cc(Br)ccc21 (stereo unspecified)
Second: O=C1N(Cc2ccccc2Cl)c2ccccc2C1(O)c1c[nH]c2ccccc12 (stereo unspecified)
The survival of the first is lower: 50% for the first, 64% for the second.

First: CCc1ccccc1NC(=O)Nc1c[nH]c(=O)[nH]c1=O
Second: C/C(=N\NC(N)=O)C1CC(Cc2ccccc2)C(=O)O1 (stereo unspecified)
The survival of the first is higher: 75% for the first, 57% for the second.

`c1ccc(Nc2c(-c3ccccc3)nc3ncccn23)cc1` showed a survival of 81%.

`Cc1ccc(S(=O)(=O)N(CC(=O)NCCc2ccc(Cl)cc2)c2ccccc2C)cc1` was tested, and the survival was 49% (active).
`Cc1cccc(N(CC(=O)NCCc2ccccc2)S(=O)(=O)c2ccccc2)c1C` was tested, and the survival was 56% (active).
In the case of `Cc1ccc(S(=O)(=O)N(CC(=O)Nc2c(C)cccc2C)c2cccc(Cl)c2)cc1`, the survival is reported as 46% (active).
For `COc1ccc(-c2nc3ccccc3n2Cc2ccc(C(C)C)cc2)cc1`, the survival was 4% (active).
`COc1ccc(-c2nc3ccccc3n2Cc2ccc(Cl)cc2)cc1` was tested, and the survival was 6% (active).
In the case of `COc1ccc(-c2nc3ccccc3n2Cc2ccccc2)cc1`, the survival is reported as -1% (active).
In the case of `CCN(C(=O)Cn1ncc2c1-c1cc(C)ccc1OC2)c1cc(Cl)ccc1OC`, the survival is reported as 31% (active).
With `Cc1cccc(N2CCN(C(=O)Cn3ncc4c3-c3cc(C)ccc3OC4)CC2C)c1` (stereo unspecified) the survival was 47% (active).
`Cc1cccc(N2CCN(C(=O)CCS(=O)(=O)c3ccc4c(c3)CC(=O)N4C)CC2C)c1` (stereo unspecified) was tested, and the survival was -2% (active).
`CCOc1ccc(N(CC(=O)OC)S(=O)(=O)c2ccc3c(c2)n(C)c(=O)c(=O)n3C)cc1` was tested, and the survival was 46% (active).
For `CCOc1ccc(N(C(=O)c2ccc(Cl)cc2)S(=O)(=O)c2ccc3c(c2)n(C)c(=O)n3C)cc1`, the survival was 37% (active).
For `CCOc1ccc(N(C(=O)c2ccc(OC)cc2)S(=O)(=O)c2ccc3c(c2)n(C)c(=O)n3C)cc1`, the survival was 37% (active).
With `Cc1ccccc1CN1C(=O)C(O)(c2c[nH]c3ccccc23)c2cc(Cl)ccc21` (stereo unspecified) the survival was -2% (active).
With `Cc1ccc(CN2C(=O)C(O)(c3c[nH]c4ccccc34)c3cc(Cl)ccc32)cc1` (stereo unspecified) the survival was -3% (active).
With `CCN1C(=O)C(O)(c2c[nH]c3ccccc23)c2cc(Br)ccc21` (stereo unspecified) the survival was 55% (active).
